A selection follows.
aSyn 5UTR act – Activators via SNCA 5'UTR binding, MLPCN. alpha-synuclein 5'UTR reporter, activators screen. activity score, % (tested at 7.5 µM), hits read low. 7.1% of 300,000 active; in the data active = activity score below about -60%
A number is an active result; - = inactive.

SMILES	aSyn 5UTR act
CN1CCc2c(sc(NC(=O)c3ccc4ccccc4c3)c2C(N)=O)C1	-108
Oc1cccc(NC(=S)N=Nc2c(O)[nH]c3ccccc23)c1	-158
CCOC(=O)c1c(C)[nH]c(C(=O)N/N=C\c2ccccc2O)c1C	-
O=C(NC(c1cccnc1)C(F)(F)F)c1cc(COc2ccc3c(c2)CCCC3)on1 (stereo not drawn)	-104.1
Cc1ccc(NC(=O)c2cccnc2)c([N+](=O)[O-])c1	-63
Cn1cc([N+](=O)[O-])c(C(=O)Nc2nc(-c3ccc(Cl)cc3)cs2)n1	-
CCNC(=O)COC(=O)c1[nH]c(C)c(C(=O)OC)c1C	-85.4
COc1ccc(NC2=C(NCCO)C(=O)c3ccccc3C2=O)cc1	-91.5
CCCc1cc2c(=O)c(-c3ccc4c(c3)OCCO4)coc2cc1OC(=O)c1ccco1	-287
CCCOc1ncnc2c1[nH]c1ccc(C)cc12	-92
O=c1oc2ccccc2cc1-c1nc2c(s1)CCCC2	-
C=CCn1c(SCC(=O)Nc2ccc(F)cc2F)nnc1-c1cnccn1	-107
CCc1nnc(NC(=O)c2cccc(C(=O)Nc3nnc(CC)s3)n2)s1	-
Cc1ccc2c(CNCc3ccco3)cc(=O)oc2c1	-65
CCCOc1ccc(N2C(=O)CC(N(O)c3ccccc3)C2=O)cc1 (stereo not drawn)	-77.3
Cc1ccc(Nc2ncccc2C(N)=O)cc1	-139
CC(=Nc1ccccc1)C1=C(O)CSC1=O	-95
Cc1ccc2oc(Nc3nc(C)cc(C)n3)nc2c1	-163
O=C1OC(/C(=C\Nc2cc(Cl)ccc2O)[N+](=O)[O-])c2ccccc21 (stereo not drawn)	-102
COc1cccc(/C=C/C(=O)c2ccc(NC3=NCCCS3)cc2)c1	-101.4
O=C(Nc1ccc(-c2cn3c(n2)SCC3)cc1)c1ccco1	-170
CCN(C(=O)c1ccco1)c1nnc(-c2ccc(OC)cc2)s1	-135
CC(=O)c1ccc(N=Nc2ccc(C)cc2)cc1	-
COCCn1c(C)cc(C2=NNC(=NC3CC3)SC2)c1C	-
O=C(C(Cl)c1ccccc1)N1CCCC1 (stereo not drawn)	-112
SMILES	aSyn 5UTR act
CCSc1nnc2c(n1)[nH]c1c(C)cccc12	-208
O=C(NC1CCCCC1)c1ccc2c(c1)OCCO2	-82.4
Cn1cc(NC(=O)OCc2ccc(Cl)cc2)c(C(F)(F)F)n1	-108.9
CC1CCCCN1CCCNC(=O)c1ccc2nc(N3CCCCC3)sc2c1 (stereo not drawn)	-325.6
O=C(Nc1ccccc1)OCCOc1ccccc1Br	-125
CCOc1ccc(NC2=C(OC)C(=O)c3ccccc3C2=O)cc1	-94.4
Cc1ccc(S(=O)(=O)N(C(=O)c2ccncc2)c2ccc(OC(=O)c3ccncc3)c3ccccc23)cc1	-65
COc1cc(/C=N/N(C)c2ccccc2)ccc1O	-156
CC1(C)CC(=O)c2sc(NC(=O)c3ccco3)nc2C1	-120
COc1cc(NC(=O)c2ccccc2F)ccc1NC(=O)c1cc2ccccc2o1	-67
Nc1ccccc1-c1nnc(SCc2ccccc2Cl)[nH]c1=O	-69
CCOC(=O)c1cnc2ccc(Cl)cc2c1N1CCN(C)CC1	-96.9
Cc1ccc(CNc2ccc3c(c2)ncn3C)cc1	-169.7
O=C(Nc1ccccc1)c1ccccc1O	-151
CCCCC[C@H](O)/C=C/[C@@H]1[C@@H](C/C=C\CCCC(=O)OC)[C@@H](O)C[C@H]1O	-
Cc1cc(C(=O)Nc2ccccc2)oc(=O)c1	-84.7
Cc1[nH]c2ccccc2c1/C=C/c1nc2ccccc2c(=O)[nH]1	-98
Nc1nccc(/C=C/c2ccc(Cl)cc2)n1	-112.4
O=C(/C=C/Nc1cccc(C(F)(F)F)c1)c1ccc(Oc2ncccn2)cc1	-93.7
CN(C)c1ccc(C(=O)NC2CCCc3ccccc32)cc1 (stereo not drawn)	-71
O=C(Cc1n[nH]c(=O)c2ccccc12)OCC(=O)c1ccc2c(c1)OCCO2	-
CCC(C)OC(=O)n1ccc(C(=O)Nc2nccs2)n1 (stereo not drawn)	-68.9
NC(=O)C1CC(=O)N(c2ccc(OCc3ccc(F)cc3)cc2)C1 (stereo not drawn)	-113.3
O=C(N/N=C/c1ccc([N+](=O)[O-])cc1)c1[nH]ncc1Br	-68
CCOC(=O)C1CCCN(C(=O)c2ccc3oc(Cc4ccccc4)nc3c2)C1 (stereo not drawn)	-207
SMILES	aSyn 5UTR act
Cc1ccc2cc(C#N)c(SCC(=O)N3CCCC3)nc2c1	-81.3
COc1ccc2nc(NC(=O)CSC3=NCCS3)sc2c1	-88.1
COc1ccc(CN2C(=O)CS/C2=N/N=C/c2ccccc2)cc1	-64
COc1ccccc1-c1coc2cc(O)cc(O)c2c1=O	-71.1
c1cncc(CSc2ccc(-c3cccs3)nn2)c1	-110
CC(C)c1ccc(-c2nnn(CCC(=O)O)n2)cc1	-
O=C(c1cc(-c2cccc(Cl)c2)on1)N1CCOCC1	-171.0
COc1cccc(CNc2ccc3c(c2)CCC3)c1	-167
CCOc1ccc(/C=N/N2C(C)CCCC2C)cc1 (stereo not drawn)	-77
CCOC(CNC(=O)c1ccc2nc(N3CCC(C)CC3)sc2c1)OCC	-179.6
N/C(=N\OC(=O)CCCc1ccccc1)c1ccccn1	-69
O=C1C(=O)N(c2ccccc2)C(c2ccccc2[N+](=O)[O-])/C1=C(\O)c1ccccc1 (stereo not drawn)	-93
O=C(NCc1cccnc1)Nc1ccc(Br)cc1	-79
Cc1ccc(Nc2cccccc2=O)cc1	-101
Cc1cc(NC(=O)C2CC2)ncc1NC(=O)c1ccccn1	-93
CC(/C=N/NC(=O)c1cccs1)=C\c1ccccc1	-99
CC(C)c1ccc(C2CC(c3ccc(Br)cc3)=NN2C(N)=S)cc1 (stereo not drawn)	-97
O=c1oc2ccccc2n1CSc1nc2ccccc2s1	-99
CC(C)=CC(=O)Nc1ccc(Br)cc1	-191
O=C(O)c1ccc(N/N=C/c2ccc(OC(=O)c3cccc(Cl)c3)cc2)cc1	-
O=C(Cn1cc(C(F)(F)F)cc(Cl)c1=O)NCc1ccc(F)cc1	-81
Cc1cc(C)n(-c2nc(SCCN(C)C)c3c4c(sc3n2)CCCC4)n1	-71.2
O=C(Nc1ccccc1F)c1ccc2nc(N3C(=O)CCC3=O)sc2c1	-117
Cc1nnc(N/N=C/c2ccc(-c3ccccc3F)o2)n1N	-107
CCCc1ccc2oc(C(=O)N3CCC(COC)C3)c(C)c2c1 (stereo not drawn)	-113
SMILES	aSyn 5UTR act
Cn1c(-c2ccccc2)cnc1NCc1cc(Cl)ccc1O	-66
CCOC(=O)Cc1cc(-c2ccc(OC)cc2)nc2ccc3ccccc3c12	-117
Clc1ccccc1CONc1ncnc2nonc12	-91
O=C(Cc1sc(Nc2ccccc2)nc1-c1ccccc1)NCc1ccccc1	-123
Cc1cc(C(=O)C(C)Sc2cccc[n+]2[O-])c(C)n1-c1ccc(Cl)cc1 (stereo not drawn)	-82
O=C(NCc1ccccc1)c1c[nH]c2cc3c(cc2c1=O)OCCO3	-183
CN(/N=C/c1ccncc1)c1cnc2ccccc2n1	-206
COC(=O)/C(=C\C(=O)c1ccccc1)Nc1cccc(C(F)(F)F)c1	-185
CCN(CC)CCn1c(=O)n(-c2ccc(Cl)cc2)c(=O)c2c3c(sc21)CN(C)CC3	-66
COc1ccc(-c2cn(Cc3ccc(C)cc3)nn2)cc1	-107.6
O=C(c1ccccc1)c1c(O)nc(-c2ccccc2)n(-c2ccccc2)c1=O	-67.5
CCCN(CCC)c1ccc(/C=C/c2ccc3cc(OCC)ccc3n2)cc1	-112
COC(=O)CSc1nc2cc3c(cc2cc1C#N)OCO3	-201
COc1ccc(NC(=O)c2ccc(C)cc2Cl)c([N+](=O)[O-])c1	-131
O=C(c1cc(COc2c(F)cccc2F)on1)N1CCC(c2ccccc2F)C1 (stereo not drawn)	-125
CCn1cnc2cc(NCc3ccc(Cl)cc3)ccc21	-111.0
CN(C)c1cccc(C(=O)Nc2ccc3nc4n(c(=O)c3c2)CCCCC4)c1	-81
CCOC(=O)COc1cccc2c(=O)n(CC(=O)NCCc3ccccc3)ccc12	-73
COc1ccc(OCc2cc(C(=O)N3CCCCCC3)no2)c(Cl)c1	-90.1
COc1cccc2cc(C(=O)NCc3ccccc3Cl)c(=O)oc12	-101
CSc1nc2c(cnn2-c2ccccc2)c(=O)n1N	-92
COc1cc(-c2cc(=O)c3c(O)cc(O)cc3o2)ccc1O	-79

From PubChem
